# Results taken from PubChem BioAssay.
# Activity calls are given as the source filed them.
# Legend:
# [1] = small molecules captured by biotinylated probe aFSTL3 – biochemical, small-molecule microarray, fluorescence 635/667, stem cell growth factor project, primary screen (AID 1064); conditions: higher = more signal;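 further: measures binding of the biotinylated anti-FSTL3 antibody to printed compounds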
# [2] = binders from COS7 lysate, DM2A8 probe, primary screen, torsin A project, cell lysate, small-molecule microarray, fluorescence 635/667 (AID 1065); conditions: higher = more signal, COS7 lysate expressing mutant human TOR1A
# [3] = small molecules captured by biotinylated probe aFGF2 – biochemical, small-molecule microarray, fluorescence 635/667, stem cell growth factor project, primary screen (AID 1067); conditions: higher = more signal;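 further: measures binding of biotinylated aFGF2 protein to printed compounds on slides; z-score merges feature fluorescence and signal-to-noise across triplicate slides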
# [4] = small molecules captured by biotinylated probe aFGF10 – biochemical, small-molecule microarray, fluorescence 635/667, stem cell growth factor project, primary screen (AID 1071); conditions: higher = more signal;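 further: score merges 667 nm spot intensity and signal to noise from triplicate slides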
# [5] = biological target: Neurogenic locus notch homolog protein 2 (Homo sapiens) (UniProt Q04721); experiment: small molecules binding Notch2 protein – biochemical, small-molecule microarray, 635 nm fluorescence, stem cell growth factors, primary screen (AID 1073); conditions: higher = more signal
# [6] = biological target: Pro-neuregulin-1, membrane-bound isoform (Homo sapiens) (UniProt Q02297); experiment: small molecules binding neuregulin-1 protein – biochemical, small-molecule microarray, fluorescence 635/667, psychiatric disease protein project, primary screen (AID 1075); conditions: NRG1 binding, 635 nm fluorescence, higher = more signal;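 further: score combines 667 nm spot fluorescence with signal to noise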
# Chain of Pro-neuregulin-1, membrane-bound isoform (Homo sapiens) (Q02297 whole entry, looked up, the tested form may be a part, canonical isoform): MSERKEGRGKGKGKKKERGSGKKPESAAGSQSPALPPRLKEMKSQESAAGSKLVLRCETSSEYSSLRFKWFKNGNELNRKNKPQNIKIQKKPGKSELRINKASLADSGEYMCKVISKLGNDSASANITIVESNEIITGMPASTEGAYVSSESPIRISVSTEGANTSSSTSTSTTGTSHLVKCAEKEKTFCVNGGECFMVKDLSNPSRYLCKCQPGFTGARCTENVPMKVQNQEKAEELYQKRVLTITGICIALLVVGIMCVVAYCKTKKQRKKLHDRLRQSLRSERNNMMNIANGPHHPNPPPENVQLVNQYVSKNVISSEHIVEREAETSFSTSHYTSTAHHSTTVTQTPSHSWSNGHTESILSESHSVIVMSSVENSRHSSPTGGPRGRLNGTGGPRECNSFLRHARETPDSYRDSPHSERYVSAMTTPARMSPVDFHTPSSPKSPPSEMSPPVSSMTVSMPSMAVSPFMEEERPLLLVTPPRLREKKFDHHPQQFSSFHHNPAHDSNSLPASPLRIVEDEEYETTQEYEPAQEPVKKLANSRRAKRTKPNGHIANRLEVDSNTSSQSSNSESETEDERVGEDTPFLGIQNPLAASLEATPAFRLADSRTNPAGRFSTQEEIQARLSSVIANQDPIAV
# [7] = test system: Neuregulin-1 EGF-like domain; experiment: small molecules binding NRG1 EGF domain – biochemical, small-molecule microarray, 635 nm fluorescence, primary screen (AID 1081); conditions: higher = more signal;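 further: binding of the protein to compounds printed on small-molecule microarray slides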
# [8] = FRG1 expression reporter modulators in myotubes – cell-based, C2C12 myotubes, firefly/Renilla luciferase, luminescence, FRG1 inhibition for FSHD, primary screen (AID 1084); conditions: FRG1 promoter luciferase, higher = more signal, called active from +8 up or from −8 down
# [9] = small molecules captured by biotinylated probe aFST – biochemical, small-molecule microarray, fluorescence 635/667, stem cell growth factor project, primary screen (AID 1086); conditions: higher = more signal;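 further: score merges 667 nm fluorescence with signal-to-noise of each printed compound spot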
# [10] = binders of probe aHhip on microarray, primary screen, stem cell growth factor project, biochemical, small-molecule microarray, fluorescence 635/667 (AID 1087); conditions: higher = more signal;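 further: score merges spot fluorescence at 667nm with spot signal to noise ratio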
# [11] = test system: PRMT1 (protein arginine N-methyltransferase 1); experiment: small molecules binding arginine methyltransferase PRMT1 – biochemical, small-molecule microarray, 635 nm fluorescence, primary screen (AID 1088); conditions: higher = more signal;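 further: binding of Prmt1 protein to compounds spotted on small-molecule microarray slides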
# [12] = growth effects on S. cerevisiae YJM789 – YJM789 clinical isolate, OD600, 24 h, basal, primary screen (AID 1089); conditions: higher = more signal, called active from +8 up or from −8 down;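 further: growth of clinical yeast isolate S. cerevisiae YJM 789 seeded 1000 cells per well; test concentration not given here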
# [13] = S. pombe growth modifiers, basal conditions – strain 972, OD600, 24 h, no modulator, primary screen (AID 1090);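 further: basal condition with compound alone and no growth modifier present; test concentration not given here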; conditions: S. pombe 972 growth, higher = more signal, called active from +8 up or from −8 down
# [14] = budding yeast growth modifiers under rapamycin – strain BY4716, OD600, 96 h, primary screen (AID 1091); further: test concentration not given here; conditions: S. cerevisiae BY4716 + rapamycin, higher = more signal, called active from +8 up or from −8 down
# [15] = biological target: Torsin-1A-interacting protein 2 (Homo sapiens) (UniProt Q8NFQ8); experiment: small molecules binding lysate-expressed LULL1 – cell lysate, human LULL1 lysate, 635/667 nm fluorescence, primary screen (AID 1092); conditions: small-molecule microarray, hLULL1 lysate binding, 635 nm fluorescence; higher = more signal;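 further: probe is lysate of COS7 cells overexpressing human LULL1; score merges per-feature 667 nm fluorescence with signal-to-noise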
# Chain of Torsin-1A-interacting protein 2 (Homo sapiens) (Q8NFQ8 whole entry, looked up): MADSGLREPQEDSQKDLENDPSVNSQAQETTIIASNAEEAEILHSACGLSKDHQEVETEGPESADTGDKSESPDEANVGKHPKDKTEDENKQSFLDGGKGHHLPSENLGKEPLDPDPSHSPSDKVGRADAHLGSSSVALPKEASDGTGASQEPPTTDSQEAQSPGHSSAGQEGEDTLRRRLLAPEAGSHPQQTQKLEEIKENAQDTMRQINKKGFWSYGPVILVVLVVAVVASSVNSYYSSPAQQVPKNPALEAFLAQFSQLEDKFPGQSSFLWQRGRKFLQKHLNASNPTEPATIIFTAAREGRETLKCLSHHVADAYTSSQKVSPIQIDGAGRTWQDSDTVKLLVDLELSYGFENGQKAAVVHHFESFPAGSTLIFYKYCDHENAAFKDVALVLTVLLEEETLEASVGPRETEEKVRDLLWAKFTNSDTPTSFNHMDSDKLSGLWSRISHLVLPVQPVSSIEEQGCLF
# [16] = optical density change of DRC41 E. coli – strain DRC41, OD650, 24 h, E. coli filamentation project, primary screen (AID 1093);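 further: MC1000 strain lacking acrAB efflux and sulA so SOS filamentation is blocked; test concentration not given here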; conditions: E. coli DRC41 growth, higher = more signal, called active from +8 up or from −8 down
# [17] = probe aLefty2 binding to arrayed compounds – biochemical, biotinylated probe, 635/667 nm fluorescence, primary screen (AID 1094); conditions: small-molecule microarray, higher = more signal;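 further: score merges spot fluorescence near 667 nm with spot signal-to-noise ratio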
# [18] = test system: Noggin (protein binding on small-molecule microarray); experiment: small molecules binding Noggin protein – biochemical, 635/667 nm fluorescence, primary screen (AID 1095); conditions: 635 nm fluorescence, higher = more signal;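 further: score merges 667 nm feature fluorescence with signal to noise over triplicate slides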
# [19] = biological target: Neurogenic locus notch homolog protein 3 (Homo sapiens) (UniProt Q9UM47); experiment: small molecules binding NOTCH3 protein – biochemical, 635/667 nm fluorescence, primary screen (AID 1096); conditions: small-molecule microarray, 635 nm fluorescence, higher = more signal
# Chain of Neurogenic locus notch homolog protein 3 (Homo sapiens) (Q9UM47 whole entry, looked up): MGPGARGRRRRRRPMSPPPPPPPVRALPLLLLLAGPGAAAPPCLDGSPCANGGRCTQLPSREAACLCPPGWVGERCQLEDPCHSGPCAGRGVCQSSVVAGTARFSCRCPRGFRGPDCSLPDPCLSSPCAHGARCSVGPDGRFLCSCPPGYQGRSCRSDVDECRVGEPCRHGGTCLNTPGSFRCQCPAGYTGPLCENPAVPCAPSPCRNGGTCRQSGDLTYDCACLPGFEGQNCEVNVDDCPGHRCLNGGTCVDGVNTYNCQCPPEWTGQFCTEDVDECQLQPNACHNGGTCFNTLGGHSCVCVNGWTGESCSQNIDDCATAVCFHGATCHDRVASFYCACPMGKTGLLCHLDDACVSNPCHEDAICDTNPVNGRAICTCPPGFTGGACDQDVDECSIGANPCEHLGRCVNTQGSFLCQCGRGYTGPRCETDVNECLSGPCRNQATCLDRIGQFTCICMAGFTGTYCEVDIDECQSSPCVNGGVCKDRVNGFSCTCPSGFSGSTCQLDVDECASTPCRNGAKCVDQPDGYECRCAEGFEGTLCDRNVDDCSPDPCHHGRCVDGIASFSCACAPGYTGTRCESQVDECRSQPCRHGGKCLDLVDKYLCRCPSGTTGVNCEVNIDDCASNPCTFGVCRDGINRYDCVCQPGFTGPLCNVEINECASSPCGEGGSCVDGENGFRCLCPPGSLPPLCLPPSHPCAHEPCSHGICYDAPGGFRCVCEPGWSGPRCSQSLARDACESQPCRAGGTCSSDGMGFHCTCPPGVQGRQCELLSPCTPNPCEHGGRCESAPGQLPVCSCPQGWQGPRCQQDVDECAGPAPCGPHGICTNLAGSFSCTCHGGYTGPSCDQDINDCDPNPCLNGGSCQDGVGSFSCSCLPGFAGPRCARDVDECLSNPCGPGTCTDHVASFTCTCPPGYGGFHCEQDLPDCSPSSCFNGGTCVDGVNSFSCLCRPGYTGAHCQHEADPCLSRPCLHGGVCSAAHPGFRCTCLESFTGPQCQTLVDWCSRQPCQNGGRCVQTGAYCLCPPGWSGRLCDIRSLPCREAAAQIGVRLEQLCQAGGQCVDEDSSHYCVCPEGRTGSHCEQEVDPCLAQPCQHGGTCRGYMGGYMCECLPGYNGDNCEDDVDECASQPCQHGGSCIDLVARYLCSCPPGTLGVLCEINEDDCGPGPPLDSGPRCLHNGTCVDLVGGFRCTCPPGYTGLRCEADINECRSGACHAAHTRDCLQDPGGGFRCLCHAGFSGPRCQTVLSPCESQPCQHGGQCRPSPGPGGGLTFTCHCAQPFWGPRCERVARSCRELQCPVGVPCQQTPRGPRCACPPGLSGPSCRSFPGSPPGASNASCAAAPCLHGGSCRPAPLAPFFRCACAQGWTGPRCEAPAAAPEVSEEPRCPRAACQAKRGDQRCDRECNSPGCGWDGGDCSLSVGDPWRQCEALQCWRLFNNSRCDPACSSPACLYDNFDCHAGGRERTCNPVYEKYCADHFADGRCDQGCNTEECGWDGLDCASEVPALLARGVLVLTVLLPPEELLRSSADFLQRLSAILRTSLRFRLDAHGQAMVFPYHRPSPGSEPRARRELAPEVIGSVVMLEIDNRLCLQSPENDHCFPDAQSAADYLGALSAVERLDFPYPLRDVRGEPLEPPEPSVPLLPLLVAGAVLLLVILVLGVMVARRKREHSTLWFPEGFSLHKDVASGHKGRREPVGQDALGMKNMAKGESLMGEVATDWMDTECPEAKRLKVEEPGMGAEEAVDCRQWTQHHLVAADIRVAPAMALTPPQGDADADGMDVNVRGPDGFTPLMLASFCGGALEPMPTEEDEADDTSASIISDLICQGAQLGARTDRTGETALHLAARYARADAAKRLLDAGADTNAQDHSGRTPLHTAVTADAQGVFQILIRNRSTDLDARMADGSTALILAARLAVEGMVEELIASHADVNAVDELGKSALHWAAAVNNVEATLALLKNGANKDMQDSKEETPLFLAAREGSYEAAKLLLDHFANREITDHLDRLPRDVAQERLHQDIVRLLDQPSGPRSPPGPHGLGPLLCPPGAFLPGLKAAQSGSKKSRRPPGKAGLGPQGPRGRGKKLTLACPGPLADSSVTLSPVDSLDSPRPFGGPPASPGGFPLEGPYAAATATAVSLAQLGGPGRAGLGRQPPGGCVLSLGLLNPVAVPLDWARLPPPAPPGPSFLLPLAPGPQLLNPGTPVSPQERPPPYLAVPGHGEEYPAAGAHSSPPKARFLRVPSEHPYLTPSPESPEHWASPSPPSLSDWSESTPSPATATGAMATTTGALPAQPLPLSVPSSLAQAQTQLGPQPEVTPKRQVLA
# [20] = probe aEGFR binding to arrayed compounds – biochemical, biotinylated probe, 635/667 nm fluorescence, primary screen (AID 1097); conditions: small-molecule microarray, higher = more signal;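 further: probe is a biotinylated anti-EGFR antibody binding compounds printed on slides; score combines fluorescence near 667 nm and signal to noise of each spot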
Compound,composite z-score [1],composite z-score [2],composite z-score [3],composite z-score [4],composite z-score [5],composite z-score [6],composite z-score [7],z-score [8],composite z-score [9],composite z-score [10],composite z-score [11],z-score [12],z-score [13],z-score [14],composite z-score [15],z-score [16],composite z-score [17],composite z-score [18],composite z-score [19],composite z-score [20]
C=CCNC(=O)[C@H]1[C@@H]2C(=O)O[C@@H](c3ccccc3)[C@@H](c3ccccc3)N2[C@@H](c2ccc(O)cc2)[C@]12C(=O)N(C(=O)OCCOC)c1ccc(C#CCCO)cc12,0.174,1.93,-0.154,0.932,0.0576,1.33,1.32,-4.26 (inactive),-0.0024,-0.0618,1.58,1.16 (inactive),-0.47 (inactive),0.804 (inactive),2.97,1.07 (inactive),-0.0916,-0.176,-0.15,-0.0163
CN(C)CCCCNC(=O)[C@H]1C[C@H]2C(=O)N[C@@H](Cc3ccccc3)C(=O)N2[C@H]1c1ccc(O)cc1,-0.289,0.703,-0.0805,0.934,1.37,1.65,1.22,1.85 (inactive),0.748,0.107,1.54,-0.368 (inactive),0.523 (inactive),-1.4 (inactive),0.248,1.12 (inactive),0.0274,1.66,1.11,0.116
[N-]=[N+]=NCc1ccccc1C[C@@]1(C(=O)NCC(O)CO)N=C(c2ccc(OCCCO)cc2)O[C@@H]1c1ccccc1CN=[N+]=[N-] (stereo not given in full),0.178,-0.342,0.0587,0.939,1.43,1.34,1.21,-0.429 (inactive),0.704,-0.115,1.52,-0.235 (inactive),0.648 (inactive),1.34 (inactive),3.68,0.526 (inactive),0.0942,0.875,0.474,-0.197
O=C(NCc1ccccc1)[C@]1(CCS(=O)(=O)c2ccccc2)N=C(c2ccc(OCCCO)cc2)O[C@@H]1c1ccccc1,0.0169,0.938,0.0485,1.05,1.68,1.48,1.18,-2.35 (inactive),1.31,-0.378,1.57,0.63 (inactive),0.194 (inactive),36.9 (active),1.78,0.887 (inactive),-0.0552,0.204,1.07,0.219
